# PubChem BioAssay (Tox21)
# Results filed as inconclusive are left out. Where a call stands in place of a potency, no number is given. Calls of active or inactive are those of the source. Unless noted, calls come from the whole dose curve.
# Tests used:
# [1] = qHTS assay to identify small molecule agonists of the peroxisome proliferator-activated receptor delta (PPARd) signaling pathway - cell viability counter screen (AID 743211; active = well fitted curve in the direction sought with a large enough effect in the repeat runs; an effect the other way counts as inactive or inconclusive; note: nearly all actives have a fitted effect of over 55% in size)
# Method in brief: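 Read-out: CellTiter-Glo luminescence, 30 min RT, measured in the same wells as the beta-lactamase reporter. Cells: GeneBLAzer PPAR delta UAS-bla HEK293H, 3000 cells/well, compound exposure 17 h at 37C.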
# [2] = qHTS assay to identify small molecule antagonists of the peroxisome proliferator-activated receptor delta (PPARd) signaling pathway - cell viability counter screen (AID 743213; active = well fitted curve in the direction sought with a large enough effect in the repeat runs; an effect the other way counts as inactive or inconclusive; note: nearly all actives have a fitted effect of over 50% in size; note: potency is the fitted concentration of half-maximal effect)
# Method in brief: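 HEK293H cells with the PPARd UAS-bla reporter, co-treated 17 h at 37 C with compounds and L165041 (300 nM final), were lysed with CellTiter-Glo. Luminescence indicated viable cell content.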
# [3] = qHTS assay to identify small molecule agonists of the farnesoid-X-receptor (FXR) signaling pathway - cell viability counter screen (AID 743218; active = well fitted curve in the direction sought with a large enough effect in the repeat runs; an effect the other way counts as inactive or inconclusive; note: nearly all actives have a fitted effect of over 45% in size; note: potency is the fitted concentration of half-maximal effect)
# Method in brief: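 Same-well cytotoxicity check on FXR-UAS-bla HEK 293T cells: 5 h attachment, 16 h compound at 37 C, CellTiter-Glo luminescence read at room temperature after 30 min.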
# [4] = target: Vitamin D3 receptor (Homo sapiens) (UniProt P11473); test: qHTS assay to identify small molecule agonists of the vitamin D receptor (VDR) signaling pathway (AID 743222)
# Method in brief: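 Using LiveBLAzer B/G FRET detection, agonism was scored in VDR-bla cells exposed overnight (16 h, 37C) to DMSO-dissolved compounds; substrate incubation was 2 h at room temperature.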
# [5] = target: Vitamin D3 receptor (Homo sapiens) (UniProt P11473); test: qHTS assay to identify small molecule antagonists of the vitamin D receptor (VDR) signaling pathway (AID 743223; active = well fitted inhibition curve with a large enough effect in the signal ratio in the repeat runs, not every such curve was filed as active; the % refers to the signal ratio)
# Method in brief: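 Beta-lactamase reporter read-out: FRET substrate fluorescence after 2 h at room temperature, following 16 h exposure of VDR-bla cells to test compound plus 3 nM (final) 1alpha,25-dihydroxyvitamin D3 agonist at 37C.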
# [6] = qHTS assay to identify small molecule antagonists of the vitamin D receptor (VDR) signaling pathway - cell viability counter screen (AID 743225; active = well fitted curve in the direction sought with a large enough effect in the repeat runs; an effect the other way counts as inactive or inconclusive; note: nearly all actives have a fitted effect of over 50% in size; note: potency is the fitted concentration of half-maximal effect)
# Method in brief: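 Viability counter screen run in the same wells as the beta-lactamase reporter assay: HEK 293T VDR-UAS-bla cells, 16 h compound exposure at 37C with 3 nM (final) 1-alpha,25-dihydroxyvitamin D3. CellTiter-Glo luminescence, 30 min, room temperature.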
# [7] = qHTS assay to identify small molecule agonists of the NFkB signaling pathway - cell viability counter screen (AID 1159515); note: series mostly up to about 61 µM; nearly all actives have a fitted effect of over 55% in size
# Method in brief: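 Counter screen run alongside the NFkB-bla agonist assay: ME-180 reporter cells exposed to compounds for 5 hr, then lysed with CellTiter-Glo in the same wells. Luminescence, read after 30 min, reflects viable cells.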
# [8] = qHTS assay to identify small molecule agonists of the endoplasmic reticulum stress response signaling pathway (AID 1159516; active = well fitted activation curve with a large enough effect in the signal ratio in the repeat runs, not every such curve was filed as active; the % refers to the signal ratio)
# Method in brief: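 For this screen, HeLa cells stably carrying beta-lactamase under the ER stress response element received test compounds, positive controls or DMSO for 5 hr at 37 C; B/G FRET substrate was then added and dual-wavelength emission recorded.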
# [9] = qHTS assay to identify small molecule antagonists of the retinoid-related orphan receptor gamma (ROR-gamma) signaling pathway - cell viability counter screen (AID 1159520; active = well fitted curve in the direction sought with a large enough effect in the repeat runs; an effect the other way counts as inactive or inconclusive; note: nearly all actives have a fitted effect of over 50% in size)
# Method in brief: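 Tet-on ROR gamma CHO cells (1,000/well) were plated 4 hr, given compounds in DMSO for 2 hr at 37 C, then induced with 1 uM final doxycycline for 16 hr. Viability was read as ATP by CellTiter-Glo luminescence after 30 min.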
# [10] = target: Nuclear receptor ROR-gamma (Homo sapiens) (UniProt P51449); test: qHTS assay to identify small molecule antagonists of the retinoid-related orphan receptor gamma (ROR-gamma) signaling pathway (AID 1159521; active = well fitted curve in the direction sought with a large enough effect in the repeat runs; an effect the other way counts as inactive or inconclusive; note: nearly all actives have a fitted effect of over 50% in size; note: potency is the fitted concentration of half-maximal effect)
# Method in brief: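 Luminescence readout (ONE-Glo, 30 min RT) after 16 h doxycycline induction; loss of signal scored as antagonism. CHO cells with TET-inducible RORγ and RORE-LUC reporter; compounds added 2 h before 1 uM final doxycycline.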
# [11] = qHTS assay to identify small molecule agonists of the AP-1 signaling pathway - cell viability counter screen (AID 1159525); note: nearly all actives have a fitted effect of over 55% in size
# Method in brief: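 Each titration point was normalised to DMSO and tetra n-octyl ammonium bromide controls. The read was Cell Titer Glo luminescence after 30 min at RT, following 5 h compound exposure of ME-180 AP-1-bla cells at 37 °C.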
# [12] = qHTS assay to identify small molecule agonists of the AP-1 signaling pathway (AID 1159526)
# [13] = target: Retinoic acid receptor RXR-alpha (Homo sapiens) (UniProt P19793); test: qHTS assay to identify small molecule agonists of the RXR signaling pathway (AID 1159527); note: nearly all actives have a fitted effect of over 35% in size; note: potency is the fitted concentration of half-maximal effect
# Method in brief: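 Agonist mode; 9-cis retinoic acid positive control. HEK 293T UAS-bla reporter cells, 2% charcoal-stripped FBS, 16 hr compound exposure at 37 C/5% CO2. LiveBLAzer B/G FRET substrate 2 hr RT; ex 405, em 460/530 nm.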
# [14] = target: Peroxisome proliferator-activated receptor delta (Homo sapiens) (UniProt Q03181); test: qHTS assay to identify small molecule agonists of the peroxisome proliferator-activated receptor delta (PPARd) signaling pathway (AID 743212)
# Method in brief: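 Cells expressing a UAS-driven beta-lactamase reporter (PPARd-bla HEK293H) were given test compounds after a 5 h settle and kept at 37 C. Reporter activity was then measured as FRET fluorescence using LiveBLAzer B/G substrate.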
# [15] = target: Peroxisome proliferator-activated receptor delta (Homo sapiens) (UniProt Q03181); test: qHTS assay to identify small molecule antagonists of the peroxisome proliferator-activated receptor delta (PPARd) signaling pathway (AID 743215; active = well fitted inhibition curve with a large enough effect in the signal ratio in the repeat runs, not every such curve was filed as active; the % refers to the signal ratio;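 note: cells stimulated with agonist L165041 at 300 nM final during compound exposure; series mostly up to about 62 µM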)
# Method in brief: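 Screen format: qHTS, antagonist mode. HEK293H PPARd-bla cells received compound and 300 nM L165041 (final), 17 h, 37 C. Beta-lactamase detected via FRET substrate fluorescence, 2 h, room temperature.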
# [16] = target: Bile acid receptor (Homo sapiens) (UniProt Q96RI1); test: qHTS assay to identify small molecule antagonists of the farnesoid-X-receptor (FXR) signaling pathway (AID 743217; active = well fitted inhibition curve with a large enough effect in the signal ratio in the repeat runs, not every such curve was filed as active; the % refers to the signal ratio)
# Method in brief: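 Quantitative HTS, beta-lactamase reporter format: FXR-UAS-bla HEK 293T cells co-treated 16 h at 37 °C with compounds and 50 uM final chenodeoxycholic acid, then read by B/G FRET fluorescence.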
# [17] = qHTS assay to identify small molecule agonists of the vitamin D receptor (VDR) signaling pathway - cell viability counter screen (AID 743224; active = well fitted curve in the direction sought with a large enough effect in the repeat runs; an effect the other way counts as inactive or inconclusive; note: nearly all actives have a fitted effect of over 50% in size; note: potency is the fitted concentration of half-maximal effect)
# Method in brief: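 Counter screen for cytotoxicity: VDR-bla cells at 2,000 cells/well, 16 h compound exposure, then CellTiter-Glo luminescence after the beta-lactamase measurement.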
# [18] = qHTS assay to identify small molecule antagonists of the farnesoid-X-receptor (FXR) signaling pathway - cell viability counter screen (AID 743221; active = well fitted cell-killing curve with a large enough effect in the repeat runs, not every such curve was filed as active; note: nearly all actives have a fitted effect of over 50% in size; note: potency is the fitted concentration of half-maximal effect)
# Method in brief: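 HEK 293T FXR-bla cells, 5 h pre-incubation; compound + CDCA 50 uM final, 16 h, 37 C; beta-lactamase FRET read first, then CellTiter-Glo luminescence, 30 min RT.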
# [19] = qHTS assay to identify small molecule agonists of the endoplasmic reticulum stress response signaling pathway - cell viability counter screen (AID 1159517)
# Method in brief: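 Cpd-treated ESRE-bla HeLa (5 hr, 37 C) → LiveBLAzer 2 hr RT → CellTiter-Glo 30 min RT → luminescence.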
# [20] = target: Bile acid receptor (Homo sapiens) (UniProt Q96RI1); test: qHTS assay to identify small molecule agonists of the farnesoid-X-receptor (FXR) signaling pathway (AID 743220; active = well fitted activation curve with a large enough effect in the signal ratio in the repeat runs, not every such curve was filed as active; the % refers to the signal ratio)
# Method in brief: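 FXR-UAS-bla HEK 293T cells carrying a UAS-driven beta-lactamase reporter were plated for 5 h at 37C/5% CO2, then exposed to DMSO-dissolved Tox21 10K compounds for 16 h at 37C. A LiveBLAzer B/G FRET substrate was loaded for 2 h at room temperature before fluorescence reading.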
# Sequence of Retinoic acid receptor RXR-alpha (Homo sapiens) (P19793 whole entry, looked up): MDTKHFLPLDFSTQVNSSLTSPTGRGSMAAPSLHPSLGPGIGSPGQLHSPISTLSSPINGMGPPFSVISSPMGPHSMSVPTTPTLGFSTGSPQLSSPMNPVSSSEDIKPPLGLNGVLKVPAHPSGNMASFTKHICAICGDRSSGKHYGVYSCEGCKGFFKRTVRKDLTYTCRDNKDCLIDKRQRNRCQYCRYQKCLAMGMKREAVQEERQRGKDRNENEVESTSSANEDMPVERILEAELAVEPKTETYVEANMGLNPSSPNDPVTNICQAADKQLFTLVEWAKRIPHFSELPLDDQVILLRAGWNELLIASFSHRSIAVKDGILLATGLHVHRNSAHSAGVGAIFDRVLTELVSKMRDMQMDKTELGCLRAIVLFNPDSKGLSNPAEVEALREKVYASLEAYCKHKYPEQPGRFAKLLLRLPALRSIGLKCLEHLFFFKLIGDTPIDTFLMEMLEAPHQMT
# Sequence of Peroxisome proliferator-activated receptor delta (Homo sapiens) (Q03181 whole entry, looked up): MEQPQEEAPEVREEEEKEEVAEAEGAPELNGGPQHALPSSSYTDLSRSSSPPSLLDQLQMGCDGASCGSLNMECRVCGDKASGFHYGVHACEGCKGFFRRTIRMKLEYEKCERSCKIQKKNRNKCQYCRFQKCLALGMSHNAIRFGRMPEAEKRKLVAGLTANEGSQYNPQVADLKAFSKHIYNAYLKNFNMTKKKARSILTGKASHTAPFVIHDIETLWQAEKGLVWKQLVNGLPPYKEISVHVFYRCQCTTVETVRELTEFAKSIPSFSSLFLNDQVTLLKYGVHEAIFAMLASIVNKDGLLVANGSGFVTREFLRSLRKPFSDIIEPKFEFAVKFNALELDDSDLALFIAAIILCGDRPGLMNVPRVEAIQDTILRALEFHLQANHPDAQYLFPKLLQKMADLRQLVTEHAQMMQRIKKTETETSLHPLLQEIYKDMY
# Sequence of Bile acid receptor (Homo sapiens) (Q96RI1 whole entry, looked up): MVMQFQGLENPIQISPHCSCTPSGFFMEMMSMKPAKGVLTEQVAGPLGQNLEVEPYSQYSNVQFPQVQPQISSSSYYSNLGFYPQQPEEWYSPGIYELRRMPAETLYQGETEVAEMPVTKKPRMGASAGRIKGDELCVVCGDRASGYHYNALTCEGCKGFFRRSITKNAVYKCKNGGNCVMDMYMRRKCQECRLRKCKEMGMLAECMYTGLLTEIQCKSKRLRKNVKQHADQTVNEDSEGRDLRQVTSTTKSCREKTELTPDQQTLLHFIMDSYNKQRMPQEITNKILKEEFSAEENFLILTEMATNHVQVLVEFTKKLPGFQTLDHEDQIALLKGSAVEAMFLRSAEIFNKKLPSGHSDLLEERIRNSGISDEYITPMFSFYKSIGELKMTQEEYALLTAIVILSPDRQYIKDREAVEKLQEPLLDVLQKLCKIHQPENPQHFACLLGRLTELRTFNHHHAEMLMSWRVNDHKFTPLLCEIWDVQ
# Sequence of Vitamin D3 receptor (Homo sapiens) (P11473 whole entry, looked up): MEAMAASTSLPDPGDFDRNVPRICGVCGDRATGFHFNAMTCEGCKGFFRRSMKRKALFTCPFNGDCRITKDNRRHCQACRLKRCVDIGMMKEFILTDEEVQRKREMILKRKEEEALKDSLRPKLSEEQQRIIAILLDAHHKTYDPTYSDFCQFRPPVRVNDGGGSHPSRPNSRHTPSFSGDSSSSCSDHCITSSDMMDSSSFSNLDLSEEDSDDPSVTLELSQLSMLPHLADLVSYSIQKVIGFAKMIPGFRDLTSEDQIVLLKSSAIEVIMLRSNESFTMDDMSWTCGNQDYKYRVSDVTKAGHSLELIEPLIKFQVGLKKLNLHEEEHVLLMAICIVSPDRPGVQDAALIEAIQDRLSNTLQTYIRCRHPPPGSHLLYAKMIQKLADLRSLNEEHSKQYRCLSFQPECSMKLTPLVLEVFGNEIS
SMILES,Potency [1],Potency [2],Potency [3],Potency [4],Potency [5],Potency [6],Potency [7],Potency [8],Potency [9],Potency [10],Potency [11],Potency [12],Potency [13],Potency [14],Potency [15],Potency [16],Potency [17],Potency [18],Potency [19],Potency [20]
COc1nc(C)nc(NC(=O)NS(=O)(=O)c2ccccc2Cl)n1,inactive,inactive,inactive,inactive,inactive,inactive,inactive,inactive,inactive,inactive,inactive,inactive,inactive,,,,,,,
CN1C2CCC(C)(C)C1CC(OC(=O)C(O)(c1cccs1)c1cccs1)C2 (configuration not stated),inactive,inactive,inactive,inactive,inactive,inactive,inactive,inactive,inactive,inactive,inactive,inactive,inactive,inactive,inactive,inactive,inactive,,,
C#CCC1=C(C)C(OC(=O)C2C(C=C(C)C)C2(C)C)CC1=O (configuration not stated),,inactive,inactive,inactive,,,inactive,inactive,,,inactive,,,,inactive,,inactive,inactive,inactive,
CCC(OC(C)=O)C(CC(C)NC)(c1ccccc1)c1ccccc1 (configuration not stated),,30.9 µM (active),61.6 µM (active),inactive,,44 µM (active),inactive,inactive,,,inactive,,,,,,,69.2 µM (active),inactive,
FC(F)C(F)(F)OCC(Cn1cncn1)c1ccc(Cl)cc1Cl (configuration not stated),,,inactive,inactive,inactive,inactive,inactive,inactive,,,inactive,inactive,inactive,,,,,,inactive,
O=S(=O)(NS(=O)(=O)C(F)(F)F)C(F)(F)F,inactive,inactive,inactive,,,inactive,inactive,inactive,inactive,,,,,,,,inactive,inactive,inactive,
CC(=O)C(Cl)C(=O)N(C)C (configuration not stated),inactive,inactive,inactive,inactive,inactive,inactive,inactive,inactive,,,inactive,inactive,inactive,inactive,inactive,,,inactive,inactive,
Oc1ccc([C@H]2CNCc3c2ccc(O)c3O)cc1O,inactive,inactive,inactive,inactive,inactive,,inactive,inactive,,,inactive,inactive,inactive,inactive,,inactive,inactive,inactive,inactive,inactive
N#Cc1c[nH]cc1-c1cccc2c1OC(F)(F)O2,,,inactive,inactive,,,inactive,inactive,,17.2 µM (active),inactive,inactive,1.38 µM (active),inactive,,,inactive,inactive,inactive,
C=CC(=C)C,,inactive,inactive,inactive,inactive,inactive,inactive,inactive,inactive,inactive,inactive,inactive,inactive,,inactive,inactive,inactive,inactive,,inactive
COCCC#N,inactive,inactive,inactive,inactive,inactive,,inactive,inactive,inactive,inactive,inactive,inactive,inactive,inactive,inactive,,inactive,inactive,,
CN(C)c1ccc(N)cc1,,,inactive,inactive,,,inactive,inactive,,,inactive,,,inactive,,,42.6 µM (active),inactive,inactive,
CN/C(=N\[N+](=O)[O-])NCc1cnc(Cl)s1,inactive,inactive,inactive,inactive,inactive,inactive,inactive,inactive,inactive,inactive,inactive,inactive,inactive,,,,inactive,inactive,,
COc1ccc2c(c1OC)C(=O)O[C@@H]2[C@H]1c2cc3c(cc2CCN1C)OCO3,inactive,inactive,inactive,,,inactive,inactive,inactive,inactive,inactive,inactive,inactive,inactive,inactive,inactive,,inactive,,,
O=c1[nH]c(Cl)c(Cl)cc1Cl,inactive,,inactive,inactive,inactive,,inactive,inactive,inactive,,,inactive,,inactive,inactive,inactive,inactive,inactive,inactive,inactive
CCc1cccc(C)c1N(C(=O)CCl)[C@@H](C)COC,inactive,inactive,inactive,,,,inactive,inactive,,,inactive,inactive,,,,,inactive,inactive,inactive,
COC(=O)N(OC)c1ccccc1COc1ccn(-c2ccc(Cl)cc2)n1,,,inactive,inactive,,,inactive,inactive,,,,,,,,,,,inactive,inactive
COc1ccc(Cc2nccc3cc(OC)c(OC)cc23)cc1OC,inactive,inactive,inactive,,,inactive,inactive,inactive,,4.22 µM (active),inactive,inactive,inactive,inactive,,,inactive,inactive,inactive,
CSSC,inactive,inactive,inactive,inactive,inactive,inactive,inactive,inactive,inactive,,inactive,,,inactive,inactive,,inactive,inactive,,
O.O.O.O.O.O.O=S(=O)([O-])[O-].[Ni+2],inactive,inactive,inactive,,,,inactive,inactive,inactive,,inactive,inactive,inactive,,,,inactive,inactive,,
O=C(N[C@@H]1N=C(c2ccccc2F)c2cccc3c2N(CC3)C1=O)c1cc2ccccc2[nH]1,inactive,,inactive,inactive,inactive,inactive,inactive,inactive,inactive,inactive,inactive,,inactive,inactive,,,inactive,inactive,,
